These results are taken from the supplement of paper PMC10941209.

A number with no mark means an inactive call.

This test has as its system Toxoplasma gondii RH 2F1 tachyzoites (intracellular in HFF). The test can be described thus: parasite survival relative to DMSO control; higher = less antiparasitic activity, active = 20 or less. The settings on record: 1 µM; 72 h. The essentials:
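Compound at 1 μM was applied for 72 h at 37°C in 5% CO2 to HFF cells in 96-well plates (5 × 10^3 cells/well) that had been infected for 3 h in D2 medium with 5 × 10^3 Toxoplasma gondii RH-2F1 tachyzoites carrying β-galactosidase. The readout was absorbance at 570 nm, 30 min after CPRG addition. Survival is reported as a percentage of the signal from infected wells given DMSO, based on at least 2 biological replicates.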
Consider `COc1cc(NCc2ccc3nc(N)nc(N)c3c2C)cc(OC)c1OC`, for which the parasite survival is 3.86% (active).

For `Nc1ccc(-c2nc3cc(C(F)(F)F)ccc3n2C23CC4CC(CC(C4)C2)C3)cc1`, the parasite survival is 53%.

Turning to `Cc1onc(-c2ccccc2Cl)c1C(=O)N[C@@H]1C(=O)N2[C@@H]1SC(C)(C)[C@@H]2C(=O)O`, the parasite survival was 50.5%.

For `Nc1nc(C(F)(F)F)cc2c1[nH]c(=O)n2Cc1ccccc1`, the parasite survival is 49.1%.

Take `CC[C@@]1(O)C(=O)OCc2c1cc1n(c2=O)Cc2cc3c(CN(C)C)c(O)ccc3nc2-1`: the parasite survival is 50.5%.

Regarding `Cc1cc(Nc2ccc(F)cc2)nc(SCc2nc3ccccc3[nH]2)n1`, the parasite survival was 42.4%.

`NC(=O)c1ccccc1NC(=O)c1ccc(C(=O)Nc2ccccc2C(N)=O)cc1`: the parasite survival is 39.5%.

Take `COc1ccc2c(c1OC)C(=O)OC2C1c2c(cc3c(c2OC)OCO3)CCN1C` (stereo not given): the parasite survival is 68.3%.

With `CN(C)CC(=O)Nc1ccc2[nH]c(=O)c3ccccc3c2c1`, the parasite survival is 55.3%.

`CC1CCc2c(N3CCC(O)CC3)c(F)cc3c(=O)c(C(=O)O)cn1c23` (stereo not given): the parasite survival was 51%.

As for `CC(C)C(=O)N[C@H]1[C@H]([C@H](O)[C@H](O)CO)OC(C(=O)O)=C[C@@H]1N=[N+]=[N-]`, the parasite survival is 72.6%.

As for `CCOc1ccc(C(=O)NCCc2ccccc2)cc1`, the parasite survival was 60.8%.

Regarding `O=C1C=C(c2ccccc2)S(=O)(=O)c2ccccc21`, the parasite survival was 44.4%.

As to `COc1ccc2c(c1)cc(CNC(=O)c1cc3ccccc3o1)n2CC(=O)O`, the parasite survival was 64.2%.

With `O=C(Nc1ncc(Cc2cccc3ccccc23)s1)C1CCCCC1`, the parasite survival is 25.3%.

Regarding `COc1nc2ccc(Br)cc2cc1[C@@H](c1ccccc1)[C@@](O)(CCN(C)C)c1cccc2ccccc12`, the parasite survival was 14% (active).

On to `CC1(C)C[C@H]1C(=O)N/C(=C\CCCCSC[C@@H](N)C(=O)O)C(=O)O`, for which the parasite survival is 94.5%.

`CCN(CC)CCn1c(=N)n(CC(O)COc2ccc(Cl)cc2Cl)c2ccccc21` (stereo not given): the parasite survival was 26.7%.

As to `O=C(/C=C\n1cnc(-c2cc(C(F)(F)F)cc(C(F)(F)F)c2)n1)NNc1ccccn1`, the parasite survival was 4.89% (active).

Turning to `Cc1ccc(NC(=O)c2cc(Cl)ccc2O)cc1`, the parasite survival was 42.3%.

`CC#C[C@]1(O)CC[C@H]2[C@@H]3CCC4=CC(=O)CCC4=C3[C@@H](c3ccc(N(C)C)cc3)C[C@@]21C`: the parasite survival was 45.7%.

On to `CO/N=C(\C(=O)N[C@@H]1C(=O)N2C(C(=O)OCOC(=O)C(C)(C)C)=C(/C=C\c3scnc3C)CS[C@H]12)c1csc(N)n1`, for which the parasite survival is 54.4%.

`CN(O)C(=O)c1cc2c(CN3CCC[C@H]3C(N)=O)cn(Cc3ccc(F)cc3)c2cn1`: the parasite survival was 76.7%.

On to `COc1ccc(SCC(=O)N2c3ccccc3Sc3ccccc32)cc1`, for which the parasite survival was 47.4%.

Take `O=S(=O)(Nc1ccc(-n2cccc2)cc1)c1ccc(Cl)c(Cl)c1`: the parasite survival is 58.1%.

Take `CC[C@@]1(O)C(=O)OCc2c1cc1n(c2=O)Cc2cc3c([N+](=O)[O-])cccc3nc2-1`: the parasite survival was 57.5%.

As for `CC(=O)Nc1cc(NS(=O)(=O)c2ccc(Cl)cc2)cc2c(Cl)[nH]nc12`, the parasite survival was 52%.

For `CCCCCCC1c2ccc(O)cc2Oc2cc(O)ccc21`, the parasite survival was 25.2%.

With `CN1CCN(Cc2ccc(-c3cnc4[nH]cc(-c5ccc6[nH]ccc6c5)c4c3)cc2)CC1`, the parasite survival is 7.23% (active).

On to `CSc1ccc2c(c1)C(N1CCN(C)CC1)Cc1ccccc1S2` (stereo not given), for which the parasite survival was 34.5%.

As for `CSC[C@H]1CN(Cc2c[nH]c3c(N)ncnc23)C[C@@H]1O`, the parasite survival is 45.9%.

Regarding `CCCCC(CC)CNC(=N)NC(=N)NCCCCCCNC(=N)NC(=N)NCC(CC)CCCC` (stereo not given), the parasite survival was 3.8% (active).

On to `CC(C)(C)NC(=O)[C@@H]1CN(Cc2cnc3occc3c2)CCN1C[C@@H](O)C[C@@H](Cc1ccccc1)C(=O)N[C@H]1c2ccccc2C[C@H]1O`, for which the parasite survival was 58.1%.

With `CCCCCCCCC(CP(=O)(O)C(C)N)C(=O)O` (stereo not given), the parasite survival was 62.7%.

Consider `Nc1nc2c(ncn2COC(CO)CO)c(=O)[nH]1`, for which the parasite survival was 80%.

For the compound `O=C(/C(=C/c1ccc(Cl)cc1Cl)n1ccnc1)c1ccc(Cl)cc1`, the parasite survival was 10.2% (active).

As to `CCCCc1ccc(S(=O)(=O)Nc2cc(C)on2)cc1`, the parasite survival is 39.1%.

In the case of `CCCCCOc1ccc(/C=C2\Oc3c(ccc(O)c3O)C2=O)c(O)c1`, the parasite survival was 48.2%.

In the case of `C/C(=N\NC(=O)C1CC1c1ccccc1)c1ccc(NC(=O)c2ccco2)cc1` (stereo not given), the parasite survival is 47.3%.

Regarding `O=S(=O)(Nc1ccccc1)c1ccc(NC(=S)Nc2ccccc2)cc1`, the parasite survival is 47.2%.
